Each structure is given as a SMILES string. About 15 (0.8%) of roughly 2,000 compounds showed an effect of 50% or more. Many of the other results were omitted from the sample, so strong results are more common in it than they were.

The values below come from publication PMC6212833.

The test system of the assay is Balamuthia mandrillaris (ATCC PRA-291) trophozoites, axenic culture. As to the kind of experiment: primary screen, percent inhibition; higher = more effect of the substance.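 Further: 0% = vehicle wells and 100% = lysate wells.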 Conditions: 20 µM. The method in brief: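 Trophozoites (3,000/well) in axenic medium exposed to library drugs at 20 µM in 0.2% DMSO for 72 h; viability by CellTiter Glo luminescence at 2, 4 and 8 h. Controls: vehicle and freeze-thaw amoeba lysate; B-score corrects row, column and edge effects.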
As to `CCNC(=O)CCC/C=C\C[C@@H]1[C@@H](/C=C/[C@@H](O)CCc2ccccc2)[C@H](O)C[C@@H]1O`, the “% Inhibition” value was 22.9%.
For `COc1ccc2c(c1)N(C[C@H](C)CN(C)C)c1ccccc1S2` the value was 2.52%.
Consider `O=C(Nc1cccc2c(=O)cc(-c3nn[nH]n3)oc12)c1ccc(OCCCCc2ccccc2)cc1`, for which the “% Inhibition” value is -2.25%.
For `CCCCCCCCCCOc1cc2c(O)c(C(=O)OCC)cnc2cc1OCC` the value was -12.8%; for `CN1CCc2c(c3ccccc3n2Cc2ccccc2)C1`, 34.1%; for `CCC(=O)NCC[C@@H]1CCc2ccc3c(c21)CCO3`, 16.9%.
In the case of `CCCCN(CCCC)CC(O)c1cc(Cl)cc2c1-c1ccc(Cl)cc1/C2=C/c1ccc(Cl)cc1` (stereo not shown), the “% Inhibition” value was 5.93%.
For `CO[C@H]1/C=C/O[C@@]2(C)Oc3c(C)c(O)c4c(O)c(c(/C=N\N5CCN(C)CC5)c(O)c4c3C2=O)NC(=O)/C(C)=C\C=C\C(C)[C@H](O)[C@@H](C)[C@@H](O)[C@@H](C)[C@@H](OC(C)=O)[C@@H]1C` (stereo partly shown) the value was 30.6%.
For `COc1cc(N)c(Cl)cc1C(=O)N[C@H]1CCN(CCCOc2ccc(F)cc2)C[C@H]1OC` the value was 9.62%; for `Cc1nccn1CC1CCc2c(c3ccccc3n2C)C1=O` (stereo not shown), 16.2%; for `CC1(C)C(C=C(Cl)Cl)C1C(=O)OCc1cccc(Oc2ccccc2)c1` (stereo not shown), 13.4%.
In the case of `Nc1nc(O)ncc1F` it was 15.6%; in that of `CC[C@H]1OC(=O)[C@H](C)[C@@H](O[C@H]2C[C@@](C)(OC)[C@@H](O)[C@H](C)O2)[C@H](C)[C@@H](O[C@@H]2O[C@H](C)C[C@H](N(C)C)[C@H]2O)[C@](C)(O)C[C@@H](C)CN(C)[C@H](C)[C@@H](O)[C@]1(C)O`, 23.9%; in that of `S=P(N1CC1)(N1CC1)N1CC1`, 27.8%.
Consider `CN(C)CCC[C@@]1(c2ccc(F)cc2)OCc2cc(C#N)ccc21` [131042-L4], for which the “% Inhibition” value is 26.2%.
In the case of `CC[C@@]1(O)C(=O)OCc2c1cc1n(c2=O)Cc2cc3c([N+](=O)[O-])cccc3nc2-1` it was -33%.
For `CC[C@@H]1OC(OC(c2c[nH]cn2)C(NC(=O)c2nc(C(CC(N)=O)NCC(N)C(N)=O)nc(N)c2C)C(=O)NC(C)C(O)C(C)C(=O)NC(C(=O)NCCc2nc(-c3nc(C(=O)NCCCCN=C(N)N)cs3)cs2)C(C)O)[C@@H](O[C@H]2O[C@H](CO)[C@@H](O)[C@H](OC(N)=O)[C@@H]2O)[C@@H](C)[C@@H]1C` (stereo partly shown) the value was -5.83%; for `Cn1c(=O)c2nc[nH]c2n(C)c1=O` [88704-L9], 8.85%; for `C=CC[C@]1(O)CC[C@H]2[C@@H]3CCC4=CCCC[C@@H]4[C@H]3CC[C@@]21C`, 5.59%.
In the case of `CC[C@H](NC(C)C)[C@H](O)c1ccc(O)c2nc(O)ccc12` it was 6.56%; in that of `C=Cc1c(C)c2[n]3c1C=C1C(C)=C(CC)C4=[N+]1[Cu]31[n]3c(c(C)c(C(=O)O)c3=C(CC(=O)O)C3=[N+]1C(=C2)C(C)C3CCC(=O)O)=C4` (stereo not shown), -2.1%; in that of `OC(CNCC(O)C1CCc2cc(F)ccc2O1)C1CCc2cc(F)ccc2O1` (stereo not shown), 6.6%.
As for `CC(=O)OCC(=O)[C@@]12OC(C)(C)O[C@@H]1C[C@H]1[C@@H]3C[C@H](F)C4=CC(=O)C=C[C@]4(C)[C@@]3(F)[C@@H](O)C[C@@]12C`, the “% Inhibition” value is 11.4%.
For the compound `Cc1c(C(N)=O)cc([N+](=O)[O-])cc1[N+](=O)[O-]`, the “% Inhibition” value was found to be 20.6%.
For `CCCCC(F)(F)[C@@]1(O)CC[C@H]2[C@@H](CC(=O)[C@@H]2CCCCCCC(=O)O)O1` the value was 20.6%; for `CCC(=O)OCC(=O)C1(OC(=O)CC)C(C)CC2C3CCC4=CC(=O)C=CC4(C)C3(Cl)C(O)CC21C` (stereo not shown), 22.7%.
Turning to `O=C(O)C1=C(CSc2nnnn2CS(=O)(=O)O)CS[C@@H]2C(NC(=O)[C@H](O)c3ccccc3)C(=O)N12` (stereo partly shown), the “% Inhibition” value was determined as 15.1%.
For `CC1OC1P(=O)(O)O` (stereo not shown) [131204-L2] the value was 12.9%; for `CC[C@@H](C(N)=O)N1CCCC1=O`, 13.9%; for `C[C@@H]1[C@H](O)[C@@H](C)/C=C/C=C/C=C/C=C/C=C/C=C/C=C/[C@H](O[C@@H]2O[C@H](C)[C@@H](O)[C@H](N)[C@@H]2O)C[C@@H]2O[C@](O)(C[C@@H](O)C[C@@H](O)[C@H](O)CC[C@@H](O)C[C@@H](O)CC(=O)O[C@H]1C)C[C@H](O)[C@H]2C(=O)O`, 25.1%.
In the case of `O=C(O)CCCO` it was 19%; in that of `O=C(O)CCCc1ccc(N(CCCl)CCCl)cc1`, -32.3%.
Take `COc1ccc2cc3[n+](cc2c1OC)CCc1cc2c(cc1-3)OCO2`: the “% Inhibition” value worked out at 29.8%.
Turning to `NC(=O)N1c2ccccc2C=Cc2ccccc21`, the “% Inhibition” value is 6.46%.

The % Inhibition is the drop in the measured response relative to a control, in per cent.
